Test results taken from PubChem BioAssay AID624465 (National Center for Advancing Translational Sciences (NCATS), 2012).
In all, about 360,000 compounds went through this assay and about 300 (0.083%) were called active. Many of the other results were omitted from the sample, so actives are more common in it than they were. Unmarked numbers belong to inactive results. No stated cut-off is given here; in the data, active means activation above about 40%; inconclusive means between about 15% and that limit; inactive means weaker than that.

biological target: D(2) dopamine receptor (Homo sapiens) (UniProt P14416); experiment: Beta-Arrestin HTS for Positive Allosteric Modulators of the Human D2 Dopamine Receptor: Agonists; conditions: DiscoveRx PathHunter D2 beta-arrestin, luminescence, 90 min; active compounds read high; 100% = 57 uM dopamine signal
Source text: There is great interest in identifying small molecule ligands for G-protein coupled receptors (GPCRs) as nearly 50% of all FDA-approved drugs target these important receptor proteins. […] Amongst the dopamine receptors (DARs), the D2 is arguably one of the most validated drug targets in neurology and psychiatry. For instance, all receptor-based antiparkinsonian drugs primarily work via stimulating the D2 DAR, whereas all FDA-approved antipsychotic agents are antagonists of this receptor. The D2 DAR is also therapeutically targeted in other disorders such as restless legs syndrome, tardive dyskinesia, Tourette's syndrome, and hyperprolactinemia.
To this end, a miniaturized qHTS screen was developed to be screened against the Molecular Libraries Small Molecule Repository (MLSMR). This assay seeks to identify agonists against the D2 DAR.
NIH Molecular Libraries Probe Production Network [MLPCN]
NIH Chemical Genomics Center [NCGC]
PI Name: David Sibley, National Institutes of Neurological Disorders and Stroke
DiscoveRx D2 cells were thawed from frozen stock and seeded at 2,100 cells/ 3 uL/well media (DiscoveRx Plating Reagent 2) with MultiDrop Combi dispenser (Thermo Scientific, Logan, UT) onto white tissue culture treated 1536-well Aurora plates (Brooks Automation, Chelmsford, MA) and allowed to attach overnight at 37 deg C, 5% CO2. Next, 23 nL/well of compound solutions in DMSO were added with a pintool transfer (Kalypsis, San Diego, CA). As the positive control, 1 uL/well dopamine (EC100, 57 uM final concentration) diluted in buffer (HBSS + 10 mM HEPES + SMB + 0.1% Tween-20) was dispensed to 1 column of each plate. The rest of the plate was dispensed with buffer only, 1 uL/well as well. The cells were stimulated by compounds or dopamine control for 90 minutes at 37 deg C, 5% CO2, after which 1.5 ul/well of DiscoveRx detection reagent was added with BioRAPTR FRD dispenser. The detection reagent was prepared by mixing of Galacton Star Substrate, Emerald II solution and PathHunter buffer (supplied by the assay kit) together at 1:5:19 proportion accordingly just prior to dispensing. The plates were incubated at ambient temperature for 1 hour and then the luminescent signal was read on ViewLux plate reader (PerkinElmer, Waltham, MA).

Chain of D(2) dopamine receptor (Homo sapiens) (P14416 whole entry, looked up): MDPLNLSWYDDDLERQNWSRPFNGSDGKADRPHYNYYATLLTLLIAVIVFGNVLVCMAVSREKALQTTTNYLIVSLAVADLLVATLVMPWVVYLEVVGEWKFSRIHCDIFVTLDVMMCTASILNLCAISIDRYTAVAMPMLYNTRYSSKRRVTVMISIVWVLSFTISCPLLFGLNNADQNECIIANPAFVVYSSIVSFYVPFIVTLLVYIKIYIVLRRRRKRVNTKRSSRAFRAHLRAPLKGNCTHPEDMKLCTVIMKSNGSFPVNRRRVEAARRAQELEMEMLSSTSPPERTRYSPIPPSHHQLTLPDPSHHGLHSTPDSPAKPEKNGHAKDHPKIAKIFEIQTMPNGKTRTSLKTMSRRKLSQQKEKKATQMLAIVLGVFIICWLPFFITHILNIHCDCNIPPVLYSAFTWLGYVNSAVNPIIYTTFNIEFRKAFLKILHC

SMILES | activation
O=C(O)CCCC(=O)Nc1ccc(Oc2cccc(C(F)(F)F)c2)nc1 | -2.77%
CCC1C(C#N)=C(SC)NC2=C1C(=O)CC(C)(C)C2 (stereo not given) | -0.142%
O=C(NCc1ccco1)c1ccc(NS(=O)(=O)c2cccc([N+](=O)[O-])c2)cc1 | 2.68%
CC(=O)c1nnn(-c2ccc(Cl)cc2C#N)c1C | -0.344%
CN(C)C(=O)CCC(=O)N1CCCCC1C(=O)Nc1ccc(Oc2ccccc2F)cc1 (stereo not given) | -8.59%
O=C(NC1CC2CCCC(C1)N2C(=O)N1CCCCC1)C1CCCCC1 (stereo not given) | -2.68%
CCCCCN(C(=O)NC(=O)Nc1cccc(C)c1C)S(C)(=O)=O | -5.29%
CCC(=NC1CC(C)(C)NC(C)(C)C1)C1=C(O)CC(C)(C)CC1=O | 0.839%
O=C1CCC(C(=O)N2CCCCO2)CN1Cc1cccc(C(F)(F)F)c1 (stereo not given) | 1.46%
NC(=O)C(Cc1ccccc1)NC(=O)C12CC3CC(CC(C3)C1)C2 (stereo not given) | -2.84%
Cc1ccc(CN2CCN(/N=C/c3ccco3)CC2)c(C)c1 | -3.14%
O=C1N(c2ccccc2)C(=Nc2ccccc2)SC12CC2 | -5.55%
CC(=O)NC(c1ccccc1)c1nc(-c2cccc(C(C)C)c2)cs1 (stereo not given) | 1.91%
COc1cccc(-c2cnc3c(NC(C)=O)cc(-c4cc(F)ccc4OC)cn23)c1 | 2.15%
C/C(=N\NC(=O)c1ccc(CSc2nc(C)cc(C)n2)cc1)C1CCCCC1 | 2.32%
CC(=O)c1nn(-c2ccccc2)c(=Nc2ccccc2)cc1C | -5.64%
N#CC1=C(N)N(c2ccc(F)cc2)C(=O)C1 | -1.46%
CSc1nnc2c(n1)OC(c1cn(C)c3ccccc13)N(C(C)=O)c1ccccc1-2 (stereo not given) | -3.75%
COc1ccc(N2C(=O)C3C(C2=O)C(C(=O)c2ccccc2)N2CCCC32)cc1 (stereo not given) | -3.43%
Cc1ccc2cccc(S(=O)(=O)N3CCN(c4ccccc4F)CC3)c2n1 | 1.48%
Cc1ccc(CN2CCN(c3ncccn3)CC2)c(C)c1 | 101% (active)
CC(=O)N1C[C@@H](CO)[C@@H](N(C)C(=O)c2ccco2)C[C@H]1c1ccccc1 | -6.66%
O=C(CSc1ccsc1[N+](=O)[O-])N1CCCCC1 | -4.54%

SMILES | activation
CC(C)(O)C#Cc1ccc(CNC[C@H]2O[C@@H](n3cnc4c(=O)[nH]c(N)nc43)[C@H](O)[C@@H]2O)s1 | -5.21%
O=C(CN1CCN(S(=O)(=O)c2ccc3ccccc3c2)CC1)NC(=O)NC1CCCCC1 | -2.7%
COc1ccc(C(=O)NCC2CCCO2)cc1S(=O)(=O)NCc1ccc(Cl)cc1 (stereo not given) | 0.708%
CN(CC(=O)NC1CCCCC1)S(=O)(=O)c1cccc2cccnc12 | -4.91%
COc1cc([N+](=O)[O-])cc([N+](=O)[O-])c1NC(=O)N1CCOCC1 | 5.63%
CCCC(=O)N1CCC1(C)C(=O)NS(=O)(=O)c1ccc(Cl)cc1 (stereo not given) | -2.87%
CN(C)C(=O)c1nc2ccc(Cl)cn2c1CN1CCN(c2ncccn2)CC1 | -28.2%
O=C(Nc1ccc(N2CCOCC2)nc1)c1c(F)cccc1F | -1.59%
CC(C)Oc1ccc(CN2CCC2(C)C(=O)NCc2ccc(C(F)(F)F)cc2)cc1 (stereo not given) | -5.75%
COP1(=O)C[C@@H](O)[C@@H](O)[C@@H](COCc2ccccc2)O1 (stereo not given in full) | 0.955%
CC1=CC=CN2C1=NC(=O)CC2(C)C(=O)N(CC(=O)NC1CCCC1)c1ccccc1C (stereo not given) | 4.24%
O=C(CSc1ccccn1)Nc1nc2c(ccc3ccccc32)s1 | -0.569%
CCC(=O)c1c[nH]c(C(=O)NCC2CCCO2)c1 (stereo not given) | -0.182%
O=C(OCC(=O)N1CCN(C(=O)c2ccco2)CC1)c1c(Cl)cccc1Cl | -10.9%
CC(=O)Nc1cccc(/C(C)=N/NC(=O)c2c(-c3ccccc3Cl)noc2C)c1 | -0.376%
CCCc1cc(=O)[nH]c(SCC(=O)c2c(N)n(CC(C)C)c(=O)n(C)c2=O)n1 | -5.56%
CN1C(=O)/C(=C/C=C2\SCCN2C)OC1=S | -3.31%
Cc1nc(-c2ccc(F)cc2)c(CC(=O)N(C)CC(=O)Nc2c(C)cccc2C)s1 | 0.938%
C/C=C/C(=O)Nc1nnc(C(C)C)s1 | -0.338%
COCc1[nH][nH]c(=O)c1C=Nc1ccc(F)cc1F | -3.8%
COCCn1c(C)cc(C(=O)COC(=O)/C=C/c2cccc(OC)c2)c1C | -0.488%
COc1ccc(-c2cc(C(=O)N3CCN(Cc4ccc5c(c4)OCO5)CC3)on2)cc1OC | -0.403%
C=CS(=O)c1sc(Cl)c(N2CCOCC2)c1[N+](=O)[O-] (stereo not given) | -11%

SMILES | activation
CCOC(=O)C(C)Sc1nnc(CSc2nc3nc(C)cc(C)n3n2)o1 (stereo not given) | -4.24%
COc1ccc(CCn2c(NCCCN3CCOCC3)nc3c2c(=O)[nH]c(=O)n3C)cc1 | 0.498%
Nc1cc2c(cc1Br)-c1ccc(F)cc1C2=O | 0.435%
CC1CCN(c2nc3c(c(=O)[nH]c(=O)n3C)n2CCCc2ccccc2)CC1 | 1.37%
C[C@H](CO)N1C[C@H](C)[C@@H](CN(C)S(=O)(=O)c2ccc(F)cc2)OCc2cnnn2CCCC1=O | -9.17%
COc1ccccc1N1CCN(S(=O)(=O)CCNC(=O)c2ccc(OC(C)C)cc2)CC1 | 4.66%
Cc1cccc(NC(=O)c2ccc(OCC(=O)NCc3ccccc3)cc2)c1C | -2.68%
Cc1cc(C)n2nc(C(=O)N3CCN(Cc4ccc5c(c4)OCO5)CC3)nc2n1 | 10.2%
O=C(Cn1nc([N+](=O)[O-])nc1Br)NC1CCCCC1 | 6.2%
CC(NC(=O)CNC(=O)Cc1cccc2ccccc12)c1ccc(S(N)(=O)=O)cc1 (stereo not given) | -2.38%
O=C1C=CN2CCCC2CC1 (stereo not given) | -2.65%
Oc1ccccc1CNc1ncc(Br)cc1Br | 0.262%
CCC(C)NC(=O)Cn1nc(C(F)(F)F)c2c1CCC2 (stereo not given) | 1.68%
CCCCC(=O)N(C)c1c(CC)nc2c(OCc3ccc(S(C)(=O)=O)cc3)cccn12 | -2.46%
COc1cccc(OCc2cc(C(=O)N3CCN(C(=O)c4ccco4)CC3)no2)c1 | 2.91%
CNc1cncc(-c2cccc(C(=O)N3CCOCC3)c2)n1 | -3.27%
CNC[C@@H]1Oc2c(NS(C)(=O)=O)cccc2C(=O)N([C@@H](C)CO)C[C@H]1C | -2.2%
O=C(NCC1CCCO1)C1CCN(C2CCN(C(=O)C3CCCCC3)CC2)CC1 (stereo not given) | 0.237%
CC(NCc1ccccc1OC1CCCC1)c1ccccc1 (stereo not given) | -2.1%
Cc1ccc(Sc2cc(N3CCOCC3)nc(-c3ccccc3)n2)cc1 | 2.6%
COCCNc1nc(NCc2ccc(NC(C)=O)cc2)c2sccc2n1 | 67.7% (active)
Cc1noc(C)c1C(=O)NC(C)c1ccc2c(c1)OCO2 (stereo not given) | 2.73%
Brc1cnc2ccccc2c1N1CCCCC1 | -0.246%

SMILES | activation
COc1ccc(OCc2nnc3n2N=C(c2ccccc2)C(CC(=O)O)S3)cc1 (stereo not given) | -4.75%
Cc1ccc(-c2csc(C(C#N)=C(O)CN3CCN(C(=O)c4ccco4)CC3)n2)cc1 | 9.93%
CC(C)C1C(=O)N(Cc2cn(CCC3OCCO3)nn2)CCS(=O)(=O)N1Cc1ccc(-c2ccccc2C(F)(F)F)cc1 (stereo not given) | -3.03%
O=C(Cn1c(-c2ccc(Cl)cc2)noc1=O)N1CCN(c2ccccc2F)CC1 | 3.21%
CCOc1ccc(NC(=O)CN(C)CC(=O)NC(C)c2ccccc2)cc1OCC (stereo not given) | -5.49%
Cc1ccc(C(=O)NC2CCCC(C)C2C)cc1S(=O)(=O)N1CCCCC1 (stereo not given) | -2.55%
CCCC(=O)N1c2ccc(-c3csc(N)n3)cc2CC1C (stereo not given) | 2.86%
O=C(NCCO)c1cccc(-c2cccc3nccn23)c1 | -5%
CC(=O)NC1(c2ccc(F)cc2)CCN(C(=O)c2c(F)cccc2F)CC1 | -4.03%
O=C(NNc1nc(N2CCCC2)nc(N2CCCC2)n1)c1ccccc1 | 1.25%
CCOc1ccc(C(=O)NCC(=O)N2CCN(c3ccc(C(F)(F)F)cn3)CC2)cc1 | 9.96%
O=S(=O)(NCCS(=O)(=O)N1CCN(c2ccccc2)CC1)c1ccc(F)cc1 | -3.38%
CCOc1cc(CN2CCCC(CO)(Cc3ccc(F)cc3F)C2)ccc1OC (stereo not given) | -5.13%
CCOc1ccc(Nc2nc(Cc3nnc(SCC(=O)c4ccc(C)cc4)o3)cs2)cc1 | 0.605%
CCCCN1C(=O)C(CC(=O)NC(c2ccccc2)c2ccccc2)CC(C(=O)N2CCOCC2)=C1C (stereo not given) | -7.35%
O=C1/C(=C\c2ccc([N+](=O)[O-])cc2)CS(=O)(=O)C/C1=C/c1ccc([N+](=O)[O-])cc1 | -8.23%
CCCCc1nccn1CCn1ccnc1CCCC | -1.34%
COc1ccc(CCn2c(NN=C3CCCC3)nc3c2c(=O)[nH]c(=O)n3C)cc1 | 46% (active)
COC(=O)c1cc(CNC(=O)CC(C)c2ccccc2)ccc1OC (stereo not given) | -6.11%
C/C(=N/Nc1nc(-c2ccccc2)c(CC(=O)O)s1)c1ccccc1 | -4.03%
O=C(Nc1ccc(Cl)c(Cl)c1)N1CC=C(c2ccccc2)CC1 | -2.15%
